Laboratory results reported in PubChem BioAssay (NCATS).
Records with an inconclusive call do not appear. Active and inactive are the calls of the source. Calls come from the whole dose curve; as a rule, active = well fitted inhibition curve with a large enough effect; inconclusive = small, poorly fitted or top-dose-only effect; inactive = flat fitted curve, though single readings scatter. Numbered stars: 1 amine (or outer) side, 2 acyl side, 3 side chain; on linkers, the order of the positions; unused ones are H or OH. Bridge positions count the residues as written; N and C are the ends. Square brackets hold non-standard residues; d marks the D form. Peptide text beside a SMILES is read from it. I, II: the chains in the order shown. Actinocin(9to1) = Cc1c2oc3c(C)ccc(C(=O)[*:1])c3nc-2c(C(=O)[*:2])c(N)c1=O; NMeV = CN[C@H](C(=O)O)C(C)C; Sar = CNCC(=O)O

Test system: Zika virus NS2B-NS3 protease (linked construct)
Assay: Confirmatory screen NINDS AMC qHTS for Zika virus inhibitors (AID 1347152);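 for activity change, negative = inhibition: AMC fluorescence gain from cleaved Bz-Nle-KRR-AMC substrate over 15 min; top concentration of the series differs between compounds; 0% = no-inhibitor control and -100% = no-enzyme control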
Conditions: Purified linked NS2B-NS3, AMC substrate fluorescence; series mostly up to 56.6 µM; activity change, negative = inhibition: at the top concentration
Procedure, shortened: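 Concentration-response confirmation used the NINDS linked protease (NS2B hydrophilic domain joined to NS3 protease domain), 1 nM, with a 15-min compound preincubation. Substrate, Nle-KRR-AMC at 10 microM, was read by UV fluorescence before and after 15 min.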
Note: nearly all actives have a fitted effect of over 70% in size.
Potency is the fitted concentration of half-maximal effect.

SMILES | activity change, negative = inhibition | Potency
Cc1c2oc3c(C)ccc(C(=O)N[C@@H]4C(=O)N[C@H](C(C)C)C(=O)N5CCC[C@H]5C(=O)N(C)CC(=O)N(C)[C@@H](C(C)C)C(=O)O[C@@H]4C)c3nc-2c(C(=O)N[C@@H]2C(=O)N[C@H](C(C)C)C(=O)N3CCC[C@H]3C(=O)N(C)CC(=O)N(C)[C@@H](C(C)C)C(=O)O[C@@H]2C)c(N)c1=O (I: T[dV]P[Sar][NMeV] / II: T[dV]P[Sar][NMeV]; ester I:1-I:C, II:1-II:C; linker I:N-II:N via Actinocin(9to1)) | -2.55% (inactive) | 
CC(C)C[C@H]1C(=O)N2CCC[C@H]2[C@]2(O)O[C@](NC(=O)[C@@H]3C=C4c5cccc6[nH]c(Br)c(c56)C[C@H]4N(C)C3)(C(C)C)C(=O)N12 | 16.9% (inactive) | 
O=C(Nc1ccc(Oc2ccc(Cl)cc2)c(Cl)c1)c1cc(I)cc(I)c1O |  | 13.6 µM (active)

Test system: Zika virus NS2B-NS3 protease (unlinked complex)
Assay: Confirmatory screen GU AMC qHTS for Zika virus inhibitors (AID 1347153);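 for activity, negative = inhibition: percent inhibition with 0% = no inhibitor control and 100% = no enzyme control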
Conditions: Recombinant NS2B-NS3 protease, AMC substrate fluorescence; series mostly up to 57.1 µM; activity, negative = inhibition: at the top concentration
Procedure, shortened: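 Unlinked enzyme 25 nM, Tris pH 8.0/0.01% Tween 20; cpd 15 min RT, dark; + AMC substrate 10 µM (Km 18.3 µM); 340/450 nm read at t0 and 15 min; % inhibition → 4-param fit.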

SMILES | activity, negative = inhibition | Potency
Cc1c2oc3c(C)ccc(C(=O)N[C@@H]4C(=O)N[C@H](C(C)C)C(=O)N5CCC[C@H]5C(=O)N(C)CC(=O)N(C)[C@@H](C(C)C)C(=O)O[C@@H]4C)c3nc-2c(C(=O)N[C@@H]2C(=O)N[C@H](C(C)C)C(=O)N3CCC[C@H]3C(=O)N(C)CC(=O)N(C)[C@@H](C(C)C)C(=O)O[C@@H]2C)c(N)c1=O (I: T[dV]P[Sar][NMeV] / II: T[dV]P[Sar][NMeV]; ester I:1-I:C, II:1-II:C; linker I:N-II:N via Actinocin(9to1)) | 2.06% (inactive) | 
CC(C)C[C@H]1C(=O)N2CCC[C@H]2[C@]2(O)O[C@](NC(=O)[C@@H]3C=C4c5cccc6[nH]c(Br)c(c56)C[C@H]4N(C)C3)(C(C)C)C(=O)N12 | 5.75% (inactive) | 
Nc1nc2ncc(CNc3ccc(C(=O)N[C@@H](CCC(=O)O)C(=O)O)cc3)nc2c(=O)[nH]1 | -2.47% (inactive) | 
O=C(Nc1ccc(Oc2ccc(Cl)cc2)c(Cl)c1)c1cc(I)cc(I)c1O |  | 21.5 µM (active)

Test system: Zika virus NS2B-NS3 protease
Assay: Primary screen GU AMC qHTS for Zika virus inhibitors (AID 1347154);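 for activity change, negative = inhibition: 0% = no-inhibitor control and -100% = no-enzyme control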
Conditions: Zika NS2B-NS3 unlinked protease, AMC fluorogenic substrate; series mostly up to 54.1 µM; activity change, negative = inhibition: at the top concentration
Procedure, shortened: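 Unlinked Zika NS2B hydrophilic domain/NS3 protease domain noncovalent complex (25 nM final) in 10 mM Tris-HCl pH 8.0, 0.01% Tween 20, with AMC peptide substrate. Fluorescence (ex 340, em 450 nm) change over 15 min, room temperature; percent inhibition fitted to 4-parameter Hill equation.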

SMILES | activity change, negative = inhibition | Potency
C[C@H](CCC(=O)O)[C@H]1CC[C@H]2[C@@H]3C(=O)C[C@@H]4CC(=O)CC[C@]4(C)[C@H]3CC(=O)[C@]12C | -4.55% (inactive) | 
CC(O)C(=O)O (stereo not given) | 2.75% (inactive) | 
O=C1OCCN1/N=C/c1ccc([N+](=O)[O-])o1 | -7.89% (inactive) | 
CCOc1ccc(NC(=O)CC(C)O)cc1 (stereo not given) | -4.45% (inactive) | 
Nc1ccc(/C=C/c2ccc(N)cc2S(=O)(=O)O)c(S(=O)(=O)O)c1 | -4.58% [at 0.59 µM] (inactive) | 
Cc1cc(=O)n(-c2ccccc2)n1C |  | inactive
O=C1[C@H]2CCCC[C@H]2C(=O)N1CCCCN1CCN(c2nsc3ccccc23)CC1 | -3.29% (inactive) | 
CN=C(NC#N)NCCSCc1csc(N=C(N)N)n1 |  | inactive
CC1(C)O[C@@H]2C[C@H]3[C@@H]4CCC5=CC(=O)CC[C@]5(C)[C@@]4(F)[C@@H](O)C[C@]3(C)[C@]2(C(=O)CCl)O1 | -5.98% (inactive) | 
Clc1ccc2c(c1)CCc1cccnc1C2=C1CCNCC1 |  | inactive
Cc1c2oc3c(C)ccc(C(=O)N[C@@H]4C(=O)N[C@H](C(C)C)C(=O)N5CCC[C@H]5C(=O)N(C)CC(=O)N(C)[C@@H](C(C)C)C(=O)O[C@@H]4C)c3nc-2c(C(=O)N[C@@H]2C(=O)N[C@H](C(C)C)C(=O)N3CCC[C@H]3C(=O)N(C)CC(=O)N(C)[C@@H](C(C)C)C(=O)O[C@@H]2C)c(N)c1=O (I: T[dV]P[Sar][NMeV] / II: T[dV]P[Sar][NMeV]; ester I:1-I:C, II:1-II:C; linker I:N-II:N via Actinocin(9to1)) | -7.82% (inactive) | 
C=CCc1ccc(O)c(OC)c1 | -3.71% (inactive) | 
CCOC(=O)OC(C)OC1=C(C(=O)Nc2ccccn2)N(C)S(=O)(=O)c2ccccc21 (stereo not given) | -7.88% (inactive) | 
Cc1c(C(C)C)c(=O)n(-c2ccccc2)n1C | -2.41% (inactive) | 
CCOC(=O)c1cccc(N)c1 | -8.25% (inactive) | 
CCCCCCC[N+](CC)(CC)CCCCc1ccc(Cl)cc1 | 3.97% (inactive) | 
Nc1nc2ncc(CNc3ccc(C(=O)N[C@@H](CCC(=O)O)C(=O)O)cc3)nc2c(=O)[nH]1 |  | 18.1 µM (active)
O=S1(=O)c2cccc3cccc(c23)N1CCCN1CCN(c2ccc(F)cc2)CC1 |  | inactive
CC(=O)Nc1c(I)cc(I)c(C(=O)O)c1I | -2.94% (inactive) | 

SMILES | activity change, negative = inhibition | Potency
CC(=O)Oc1ccc2c(c1)CC[C@@H]1[C@@H]2CC[C@]2(C)[C@@H](O)CC[C@@H]12 | -4.55% (inactive) | 
CC1(C)O[C@@H]2C[C@H]3[C@@H]4C[C@H](F)C5=CC(=O)C=C[C@]5(C)[C@H]4[C@@H](O)C[C@]3(C)[C@]2(C(=O)CO)O1 | -1.9% (inactive) | 
O=C(Nc1ccc(Oc2ccc(Cl)cc2)c(Cl)c1)c1cc(I)cc(I)c1O |  | 14.1 µM (active)
COc1cccc(CCc2ccccc2OCC(CN(C)C)OC(=O)CCC(=O)O)c1 (stereo not given) | 1.06% (inactive) | 
CC(Cc1cccc(C(F)(F)F)c1)NCCOC(=O)c1ccccc1 (stereo not given) | -5.17% (inactive) | 
O=C(O)CCCCC(=O)O | -4.12% (inactive) | 
CC(=O)[C@H]1CC[C@H]2[C@@H]3C[C@H](C)C4=CC(=O)CC[C@]4(C)[C@H]3[C@@H](O)C[C@]12C | -4.23% (inactive) | 
O=C(O)CNC(=O)c1ccccc1 | 0.579% (inactive) | 
CN=C(NC#N)Nc1ccc(C2=NNC(=O)CC2C)cc1 (stereo not given) |  | inactive
CCCC(=O)O[C@]1(C(=O)CO)CC[C@H]2[C@@H]3CCC4=CC(=O)CC[C@]4(C)[C@H]3[C@@H](O)C[C@@]21C | -0.591% (inactive) | 
CC1(C)O[C@@H]2C[C@H]3[C@@H]4C[C@H](F)C5=CC(=O)CC[C@]5(C)[C@H]4[C@@H](O)C[C@]3(C)[C@]2(C(=O)CO)O1 | -8.1% (inactive) | 
Cc1ccc(O)c2ncccc12 | 0.535% (inactive) | 
C/C=C(/C(=C/C)c1ccc(O)cc1)c1ccc(O)cc1 | -10.9% (inactive) | 
COc1cc(C(=S)N2CCOCC2)cc(OC)c1OC | 3.69% (inactive) | 
Cc1c(N(C)CS(=O)(=O)O)c(=O)n(-c2ccccc2)n1C | 0.171% (inactive) | 
C[C@]12C=CC(=O)C=C1CC[C@@H]1[C@@H]2[C@@H](O)C[C@@]2(C)[C@H]1CC[C@]2(O)C(=O)CO | 2% (inactive) | 
CC(C)(CO)[C@@H](O)C(=O)NCCCO | -2.2% (inactive) | 
Oc1ccc(Cl)c2cccnc12 | -2.48% (inactive) | 
Cc1ncc(CSSCc2cnc(C)c(O)c2CO)c(CO)c1O | -1.24% (inactive) | 
